Source: PubChem BioAssay
This is a sample that favours compounds with a hit; in the whole collection about 3% have one here.
SARS PLP yeast: blocks SARS-CoV papain-like protease in a yeast assay; S. cerevisiae expressing SARS-CoV PLpro, growth rescue; Potency, µM (doses to about 32.9 µM), for the others: at the highest dose activity, positive = growth rescue, hits mostly activators; 330,000 compounds, 0.19% hits; calls by dose curve; note: 0% is about no effect; nearly all actives have a fitted effect of over 55% in size
Sm TGR block: S. mansoni TGR enzyme inhibition | Potency, µM (doses to about 114 µM), without a hit: at the highest dose activity change, negative = inhibition, hits mostly inhibitors | 360,000 compounds, 3% hits | purified TGR, DTNB reduction, TNB absorbance 405 nm | Q962Y6; active = well fitted inhibition curve with a large enough effect; inconclusive = small, poorly fitted or top-dose-only effect; inactive = no such curve, though single readings can be large or run the other way; note: % is set by controls: 0 for no effect and ±100 for the full control effect; nearly all actives have a fitted effect of over 60% in size
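TGR 20 nM + NADPH 100 uM (dispensed conc.), cpd preinc 15 min RT; start with NADPH (500 uM addition) then DTNB (15 mM addition). Kinetic TNB absorbance, 405 nm filter. Four-parameter Hill fit across titration.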
* = called active by the depositor; ? = inconclusive; / = not tested or not shown; [ ] = dose if it differs, or a comment. Potency is the fitted concentration of half-maximal effect.

SMILES	SARS PLP yeast	Sm TGR block
Cc1ccc(/C=c2\sc3nc(-c4ccco4)nn3c2=O)o1	-14%	8.9µM*
CN(C)CC#CCC(O)(c1ccccc1)c1ccccc1	1%	-9%
COc1ccc(Nc2cc(C(=O)NCc3ccccc3)c3ccccc3n2)cc1	/	-3%
Cc1ccc(NC(=O)CSC2=C(C#N)C(c3ccco3)C3=C(CCCC3=O)N2)cc1 (centres undefined)	3%	-26%
O=[N+]([O-])c1cc(-c2nc(-c3ccccc3)no2)ccc1NCCc1ccccc1	/	1%
O=C(NCCc1ccc(Cl)cc1)c1cnc2sc(N3CCCC3)nn2c1=O	/	-3%
Cc1ccc(OCc2cc(C(=O)NCc3cn4ccccc4n3)no2)cc1C	-17%	-16%
COc1ccc(N(C(=O)c2ccncc2)S(=O)(=O)c2ccc(Cl)cc2)cc1	-22%	20µM*
COc1cccc(CC(=O)Nc2ccc3c(c2)OC2(CCCC2)O3)c1	-16%	-1%
Cc1cccc2sc(N(Cc3cccnc3)C(=O)CCS(=O)(=O)c3ccccc3)nc12	/	4.5µM*
O=C(CN1CC[C@@]2(O)CCCC[C@H]2[C@@H]1c1ccc(F)cc1)NCc1ccco1	0%	40µM*
Cc1ccc(S(=O)(=O)c2nc(-c3ccccc3)oc2SCC(=O)NCC2CCCO2)cc1 (centres undefined)	1%	-12%
COc1ccc(-n2cc(C(=O)OCc3ccc(F)c(F)c3)c3ccccc3c2=O)cc1	/	0%
Cc1cn2c(=O)c(S(=O)(=O)NCc3ccc(F)cc3)c(C)nc2s1	/	5%
CC(=O)c1ccc(NC(=O)CSc2nnc(-c3ccco3)o2)cc1	0%	-10%
Cc1cc(C)cc(C(=O)N2CC(=O)Nc3ccc(Br)cc3C2c2ccccc2)c1 (centres undefined)	/	2%
Cc1ccc(C(=O)NCc2ccco2)cc1S(=O)(=O)N1CCOCC1	1%	-8%
Cc1cc(S(=O)(=O)N2CCOCC2)ccc1OCC(=O)NCc1ccco1	-1%	-9%
COC(=O)c1ccc(Cn2c(=O)cc(C(F)(F)F)c3c(C)nn(C)c32)cc1	/	2%
Cc1nc(NCc2ccco2)c2c(C)c(C)sc2n1	1%	-11%
CC(C)(C)c1ccc(C(=O)Nc2nc3nc(-c4ccccc4)cc(=O)n3[nH]2)cc1	/	4%
Cc1occc1-c1nnc(SCC(=O)N2CCCc3ccccc32)n1Cc1ccco1	4%	40µM*
Cc1cccc(NC(=O)CSc2nnc(-c3cnccn3)n2Cc2ccco2)c1	0%	?
Oc1c(Cl)cc(Cl)cc1C1=NNC(c2ccc(Cl)cc2)C1 (centres undefined)	-6%	3.2µM*
O=C(Nc1nc2n(n1)C(c1ccccc1)C=C(c1ccccc1)N2)c1ccccc1 (centres undefined)	/	6.3µM*
SMILES	SARS PLP yeast	Sm TGR block
CCN(CC)c1ccc(NC(=O)CCCN2C(=O)C(c3ccccc3)Oc3cccnc32)c(C)c1 (centres undefined)	/	-6%
COc1ccc(NC(=O)CN2C(=O)CC(c3ccc(C)c(C)c3)=Nc3ccccc32)cc1OC	/	0%
Cc1ccccc1OC(=O)CSc1nnc(-c2ccc(F)cc2)o1	/	0%
CC(=O)N(C1=C(Cl)C(=O)c2ccccc2C1=O)C1CCCCC1	-5%	0.11µM*
O=c1c2c3nc4ccccc4nc3n(/N=C/c3ccco3)c2ncn1CCC1=CCCCC1	2%	13µM*
COc1ccc(C(=O)NC(=S)Nc2cccc3cc(O)ccc23)cc1OC	-4%	?
Cc1ccc(/C=c2/sc3nnc(-c4ccccc4Cl)n3c2=O)o1	2%	40µM*
Cc1ccccc1CSc1ncc(CO)n1Cc1ccc(F)cc1	/	1%
Cc1ccc(CCC(=O)Nc2nccs2)o1	6%	45µM*
O=C(Cn1c(SCc2ccccc2F)nc2ccncc21)Nc1ccccc1C(F)(F)F	/	-5%
Cc1cccc(OCCOC(=O)Nc2ccccc2)c1	-10%	9%
COc1cc(C(C2C(=O)CC(C)(C)CC2=O)C2C(=O)CC(C)(C)CC2=O)ccc1O	4%	?
Cc1cc(C)n(CCc2nc(-c3cccs3)cs2)n1	23%	0%
O=C(Oc1ccc(N(C(=O)c2ccncc2)S(=O)(=O)c2ccc(Cl)cc2)cc1)c1ccncc1	-1%	18µM*
COC(=O)c1sc(NC(=O)/C=C/c2ccc(C)o2)nc1C	6%	45µM*
Cc1ccc(NC(=O)c2cnc(SCC(=O)N3CCCc4ccccc43)n(C)c2=O)cc1C	/	5%
CC(=O)c1cc(NC(=O)c2cccc(C(F)(F)F)c2)c(=O)oc1/C=C/N(C)C	5%	5%
COc1ccccc1-c1noc(-c2ccc(N3CCC(C)CC3)c([N+](=O)[O-])c2)n1	/	5%
CCOc1ccc(C(=O)NN2C(=O)C3C4C=CC(O4)C3C2=O)cc1 (centres undefined)	-1%	22µM*
CC(=O)N1CCN(CCN=CC2=C(O)CC(c3cccs3)CC2=O)CC1 (centres undefined)	-3%	45µM*
COc1ccc(C(=O)N(c2ccc(OC)cc2)S(=O)(=O)c2cccs2)cc1	-46%	-1%
Cc1ccc(Cn2ccnc2SCC(=O)NCc2ccccc2)cc1	/	0%
CS(=O)(=O)N(CC(=O)NCc1ccco1)Cc1ccc(Cl)cc1	5%	11µM*
Cc1ccccc1NC(=O)CC1SC(=NC2CCCCC2)NC1=O (centres undefined)	-3%	-31%
COC(=O)NC(NC(=S)Nc1ccc([N+](=O)[O-])cc1)C(Cl)(Cl)Cl (centres undefined)	-10%	20µM*
SMILES	SARS PLP yeast	Sm TGR block
Cc1nnc(NC(=O)c2nc(S(=O)(=O)Cc3ccccc3C)ncc2Cl)s1	3%	25µM*
C=CCn1c(NC(=O)c2ccco2)c(S(=O)(=O)c2ccccc2)c2nc3ccccc3nc21	2%	45µM*
COC(=O)CCCC1=CC2=C(c3ccccc3)C(=O)C(C)(OC(=O)C3CCCC3)C(=O)C2=CN1CCCCO (centres undefined)	1%	41%
COc1ccc(S(=O)(=O)N2CCC(C(=O)Nc3ccc(Oc4ccccc4)cc3)CC2)cc1OC	/	2%
CC1C[N+](=C2C=C(N3CCOCC3)CC(C)(C)C2)CC(C)O1 (centres undefined)	7%	3%
C=CCc1ccc(OC(=O)NC2CCCCC2)c(OC)c1	-1%	22µM*
COc1ccc(S(=O)(=O)c2c(N)n(Cc3ccco3)c3nc4ccccc4nc23)cc1	1%	?
O=C1CN(C(=O)CNCc2ccccc2Cl)c2ccccc2N1	-1%	?
C[n+]1c(-c2ccccc2)c2cc(N)ccc2c2ccc(N)cc21	5%	-26%
COC(=O)c1nc(NC(=O)C(C)(C)C)n[nH]1	3%	32µM*
O=Cc1cccc(OC(=O)/C=C/c2ccco2)c1	3%	28µM*
Cc1ccc(C)c(N2CCN(CCCNC(=O)c3ccc4nc(C(C)C)oc4c3)CC2)c1	/	-1%
CC(C)N1CCC(N2CCN(C3CCCC3)CC2CCO)CC1 (centres undefined)	0%	/
O=C(NCC(=O)N1CCN(S(=O)(=O)c2ccccc2F)CC1)c1ccc2c(c1)OCO2	6%	35%
Cc1nc(NS(=O)(=O)c2ccccc2)sc1NC(=O)OCCN(C)C	2%	32µM*
CC(=O)c1cccc(NC(=O)c2noc3c2CC(C)CC3)c1 (centres undefined)	/	0%
Cc1cccc(C)c1OCc1cc(=O)n2c3c(sc2n1)CCCC3	/	3%
N#CC1=C(SCC(=O)Nc2ccc(C(=O)O)cc2)NC(=O)CC1c1ccco1 (centres undefined)	-2%	35µM*
COc1ccc(-c2nc(CSCC(=O)N3CCC(C(N)=O)CC3)c(C)o2)cc1OC	0%	-30%
COCc1cc(C)n(CC(=O)Nc2cccc(C(C)=O)c2)c(=O)c1C#N	/	12%
CCC(CC)C(=O)Nc1nnc(SCc2cc(=O)c3ccccc3[nH]2)s1	/	-6%
